The target of assay [1] is Glutathione peroxidase 1 (Homo sapiens) (UniProt P07203). The assay can be described thus: Primary qHTS Assay for Inhibitors of Recombinant Selenoprotein Glutathione Peroxidase 1 (GPX1) (AID 1845191). Also: nearly all actives have a fitted effect of over 65% in size. As to activity, negative = inhibition: % is scaled to controls: 0 for no effect and ±100 for the full control effect. The procedure, abridged:
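Recombinant GPX1 (10 nM final) was preincubated with compound for 30 min at room temperature, then reacted with 1 mM GSH, 0.5 mM CHP, 0.5 mM NADPH and 100 nM glutathione reductase; NADPH fluorescence (340/450 nm) was read at 0 and 15 min.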
For orientation: In qHTS, concentration-response curves come from the screen itself.

Assay [2] has as its target Phospholipid hydroperoxide glutathione peroxidase GPX4 (Homo sapiens) (UniProt P36969). The assay is described as follows: Primary qHTS Assay for Inhibitors of Recombinant Selenoprotein Glutathione Peroxidase 4 (GPX4) (AID 1845192). Also: nearly all actives have a fitted effect of over 65% in size. As to activity change, negative = inhibition: series mostly up to about 50 µM; % is scaled to controls: 0 for no effect and ±100 for the full control effect. The procedure, abridged:
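GR-coupled readout: 100 nM GR, 1 mM GSH, 0.5 mM NADPH; NADPH fluorescence (ex 340/em 450 nm) read at t=0 and after 15 min RT. GPX4 200 nM, preincubated 30 min with compound; substrate 0.5 mM CHP.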

Assay [3] has as its target Luciferin 4-monooxygenase (Photinus pyralis) (UniProt P08659). The assay can be described thus: Primary firefly luciferase (FLuc) qHTS assay for identification of artifact compounds. (AID 1845220). Also: nearly all actives have a fitted effect of over 60% in size.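 As to activity change, negative = inhibition: series mostly up to about 54 µM; plate controls were DMSO vehicle for no effect and no enzyme for full effect.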 The procedure, abridged: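 In this counter-screen for luciferase artifacts, test compounds met substrate (10 uM each luciferin and ATP) before 10 nM enzyme started the reaction. Light output was measured 5 min later.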

Assay [4] is described as follows: Primary fluorescence-based thiol-reactive (MSTI) qHTS assay for identification of artifact compounds. (AID 1845221). Also: nearly all actives have a fitted effect of over 65% in size. Also: potency is read from the fitted curve at half-maximal effect.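 As to activity change, negative = thiol reactive: series mostly up to about 54 µM; thiol-reactive compounds lower the probe fluorescence signal.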 In short, it runs like this:
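qHTS titration of compound; 4 uM MSTI, PBS pH 7.4, 2% DMSO; 1 h RT, dark; fluorescence 525/598 nm; normalized to Acetyl-MSTI and MSTI; 4-parameter Hill fit.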

The test system of assay [5] is Nanoluciferase (engineered Oplophorus gracilirostris luciferase). The assay can be described thus: Primary Nanoluciferase (NLuc) qHTS assay for identification of artifact compounds. (AID 1845222).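 Also: NLuc secreted into diluted conditioned medium of S16 cells; series mostly up to about 54 µM; 0% = DMSO and -100% = no enzyme.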 In short, it runs like this: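 Using secreted nanoluciferase in S16 culture medium (0.22 um filtered, 1:55 dilution), compounds were preincubated 15 min at RT. Signal was generated with Nano-Glo reagent (1:100) over 5 min.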

The nature of assay [6]: Primary redox qHTS assay for identification of artifact compounds. (AID 1845223).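 Also: 0% = DMSO and 100% = reference compound.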 In short, it runs like this:
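Amplex Red (25 uM) and HRP (250 mU/mL) in HBSS, with compounds for 15 min, then 250 uM DTT for 30 min, room temperature, dark. Fluorescence 525/598 nm read; normalized to DMSO and 10 uM DA3003; Hill fit.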

A number with no mark means an inactive call. Records with an inconclusive call do not appear. Active and inactive are the calls of the source. Calls follow the shape of the dose curve; as a rule, active = well fitted curve in the direction sought with a large enough effect; inconclusive = small, poorly fitted or top-dose-only effect, or another doubt; inactive = no such curve, though single readings can be large; an effect the other way counts as inactive or inconclusive.

Chain of Phospholipid hydroperoxide glutathione peroxidase GPX4 (Homo sapiens) (P36969 whole entry, looked up): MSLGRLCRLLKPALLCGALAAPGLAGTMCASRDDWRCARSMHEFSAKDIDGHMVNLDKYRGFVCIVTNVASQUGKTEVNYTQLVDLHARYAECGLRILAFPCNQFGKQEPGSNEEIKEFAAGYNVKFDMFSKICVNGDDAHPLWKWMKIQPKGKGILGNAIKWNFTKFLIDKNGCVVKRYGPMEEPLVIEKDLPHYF
Chain of Glutathione peroxidase 1 (Homo sapiens) (P07203 whole entry, looked up): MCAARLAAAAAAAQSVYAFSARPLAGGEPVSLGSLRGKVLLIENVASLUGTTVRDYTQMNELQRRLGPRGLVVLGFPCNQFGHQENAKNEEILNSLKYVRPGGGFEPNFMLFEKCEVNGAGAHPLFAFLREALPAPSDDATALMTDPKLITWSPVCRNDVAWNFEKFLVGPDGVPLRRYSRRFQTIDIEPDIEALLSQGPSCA

In the case of `CNC(C)C(=O)NC(C(=O)N1CCCC1C(=O)Nc1cccc2ncccc12)C(C)C` (stereo not given), the Potency result in assay [1], in assay [2], in assay [3], in assay [4], in assay [5] and in assay [6] was “inactive” each time.

`CC(C)Oc1ccc(-c2nc(-c3cccc4c3CCC4NCCC(=O)O)no2)cc1C#N` (stereo not given): the Potency entry in assay [1], in assay [2], in assay [3], in assay [4], in assay [5] and in assay [6] was “inactive” in each case.

Consider `CC12CC34CC(O)C5C(CO)(CO)CC(=O)CC5(C)C3CC1C2C4` (stereo not given), for which the Potency result in assay [1], in assay [2], in assay [3], in assay [4], in assay [5] and in assay [6] was “inactive” in each case.

Turning to `COC(=O)c1ccccc1O[C@@H]1O[C@H](CO[C@@H]2OC[C@@H](O)[C@H](O)[C@H]2O)[C@@H](O)[C@H](O)[C@H]1O`, the Potency entry in assay [1], in assay [2], in assay [3], in assay [5] and in assay [6] was “inactive” each time. The Potency in assay [4] is 5.19 µM (active).

As to `CC(C)(O)C1CC=C(C(=O)OC[C@H]2O[C@@H](OC(=O)C3=CCC(C(C)(C)O)CC3)[C@H](O)[C@@H](O)[C@@H]2O)CC1` (stereo not given in full), the Potency entry in assay [1], in assay [2], in assay [3], in assay [5] and in assay [6] was “inactive” in each case. For the same molecule, the Potency in assay [4] was 4.12 µM (active).

Turning to `C=C1C(=O)O[C@@H]2C[C@]3(C)[C@@H](CCC(C)=O)[C@@H]3C[C@H]12`, the Potency result in assay [1], in assay [2], in assay [3], in assay [4], in assay [5] and in assay [6] was “inactive” each time.

Turning to `CC(CC12CCCN1C(=O)C1CCCN1C2=O)OC(N)=O` (stereo not given), the Potency entry in assay [1], in assay [2], in assay [3], in assay [4], in assay [5] and in assay [6] was “inactive” throughout.

Take `C=C1C(O)C(OC(=O)c2ccccc2)C2C(C)(C(=O)O)CCCC2(C)C1CC/C(C)=C\CO` (stereo not given): the Potency result in assay [1], in assay [2], in assay [3], in assay [4], in assay [5] and in assay [6] was “inactive” each time.

Turning to `CC1=CCC[C@@H]2[C@@](C)(CCc3ccoc3)[C@H](C(=O)O)CC[C@@]12C`, the Potency result in assay [1], in assay [2], in assay [3], in assay [4], in assay [5] and in assay [6] was “inactive” each time.

`NC(=O)[C@H](Cc1ccccc1)NC(=O)[C@H](CCCN=C(N)N)NC(=O)C12CC3CC(CC(C3)C1)C2`: the Potency result in assay [1] and in assay [2] was “inactive” in each case. The activity change, negative = inhibition in assay [3] was 0.126% [at 11.6 µM]. For the same molecule, the activity change, negative = thiol reactive in assay [4] is 37.2% [at 11.5 µM]. The activity, negative = inhibition in assay [5] was 3.23% [at 11.6 µM]. Moreover, the redox activity (% of DA3003) in assay [6] was -2.26% [at 11.5 µM].

With `CC1=CC(=O)C2C(C)(C)CCC[C@]2(C)[C@H]1CC[C@H](C)CC(=O)O` (stereo not given in full), the Potency entry in assay [1], in assay [2], in assay [3], in assay [4], in assay [5] and in assay [6] was “inactive” throughout.

Regarding `COC(=O)C1=COC(O[C@@H]2O[C@H](CO)[C@@H](O)[C@H](O)[C@H]2O)[C@@H]2[C@@](C)(O)[C@@H](OC(=O)/C=C/c3ccccc3)C[C@]12O` (stereo not given in full), the Potency entry in assay [1], in assay [2], in assay [3], in assay [5] and in assay [6] was “inactive” in each case. Also, the Potency in assay [4] is 13 µM (active).

Take `CCOc1ccc(-c2nn3ncccc3c2-c2ccc(S(C)(=O)=O)cc2)cc1`: the Potency entry in assay [1], in assay [2], in assay [3], in assay [4], in assay [5] and in assay [6] was “inactive” throughout.

For `O=C(/C=C/c1ccc(O)c(O)c1)O[C@@H]1[C@@H](O)[C@H](OC2CCCCC2O)O[C@H](CO)[C@H]1O` (stereo not given in full), the Potency result in assay [1], in assay [2], in assay [3], in assay [5] and in assay [6] was “inactive” in each case. The Potency in assay [4] was 2.92 µM (active).

Regarding `CC[C@@H]1C(=O)O[C@]23C=C[C@@H]4C(C(=O)OC)=CO[C@H](O[C@@H]12)[C@@H]43`, the Potency entry in assay [1], in assay [2], in assay [3], in assay [5] and in assay [6] was “inactive” in each case. Further, the Potency in assay [4] was 10.6 µM (active).

Turning to `C=C1CC[C@@H]2C(C)(C)CCC[C@@]2(C)[C@@H]1CC/C(=C/C(=O)OC)COC(C)=O`, the Potency result in assay [1], in assay [2], in assay [3], in assay [4], in assay [5] and in assay [6] was “inactive” throughout.

With `COc1cc(/C=C/C(=O)O[C@H]2[C@H](O)[C@@H](CO)O[C@@]2(CO)O[C@H]2O[C@H](CO)[C@@H](O)[C@H](O)[C@H]2O)cc(OC)c1O`, the Potency result in assay [1], in assay [2], in assay [3], in assay [4], in assay [5] and in assay [6] was “inactive” throughout.

For the molecule `CCCC/C=C\CCCCCc1cc(=O)c2ccccc2n1C`, the Potency result in assay [1], in assay [2], in assay [3], in assay [4], in assay [5] and in assay [6] was “inactive” in each case.

In the case of `Cc1ccc2nc(NC(=O)CSc3nc4c(c(=O)n3-c3ccc(F)cc3)SCC4)sc2c1`, the Potency entry in assay [1], in assay [2], in assay [3], in assay [4], in assay [5] and in assay [6] was “inactive” in each case.

For the molecule `NC(=O)c1ccc(F)c2c1C[C@@H](N(C1CCC1)C1CCC1)CO2`, the Potency entry in assay [1], in assay [2], in assay [3], in assay [4], in assay [5] and in assay [6] was “inactive” throughout.

The record behind these values is PubChem BioAssay (NCATS).
